Targets include PROP1 (Homo sapiens, UniProt O75360 56-141, R99H); HOXC10 (Homo sapiens, UniProt Q9NYD6 254-340, K271E); HOXC9 (Homo sapiens, UniProt P31274 178-260, R222W).
What all share (experiment): PBM; 200 nM protein, PBS
Holding throughout (settings): dsDNA, one strand shown

Experiment [1] has as its target SHOX (Homo sapiens, UniProt O15266 103-189).
Experiment [2] deals with MSX2 (Homo sapiens, UniProt P35548 130-214, R199I).
Experiment [3] has as its target SHOX (Homo sapiens, UniProt O15266 103-189, R173C).
The target in experiment [4] is MSX2 (Homo sapiens, UniProt P35548 130-214).
For experiment [5], the target named is MSX2 (Homo sapiens, UniProt P35548 130-214, F161Y).
The target in experiment [6] is T1, PAX4 (Homo sapiens, UniProt O43316 9-242, R200K).
T1 sequence: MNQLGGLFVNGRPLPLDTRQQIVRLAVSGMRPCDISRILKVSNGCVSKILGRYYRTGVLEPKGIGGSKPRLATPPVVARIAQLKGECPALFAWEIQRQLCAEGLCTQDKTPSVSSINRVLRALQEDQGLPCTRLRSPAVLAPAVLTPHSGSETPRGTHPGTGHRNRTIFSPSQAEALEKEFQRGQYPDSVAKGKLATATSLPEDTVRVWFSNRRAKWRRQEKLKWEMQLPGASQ

In experiment [7] the target is T2, PAX4 (Homo sapiens, UniProt O43316 9-242).
T2 sequence: T1 sequence with K192R

The target in experiment [8] is ALX1 (Homo sapiens, UniProt Q15699 118-204, L144V).
Experiment [9] deals with T3, PAX4 (Homo sapiens, UniProt O43316 9-242, R200Q).
T3 sequence: T1 sequence with K192Q

In experiment [10] the target is ALX1 (Homo sapiens, UniProt Q15699 118-204, L144R).
In experiment [11] the target is T4, PAX4 (Homo sapiens, UniProt O43316 9-242, F177V).
T4 sequence: T1 sequence with F169V, K192R

Experiment [12] addresses T5, PAX4 (Homo sapiens, UniProt O43316 9-242, F177Y).
T5 sequence: T1 sequence with F169Y, K192R

The target in experiment [13] is HESX1 (Homo sapiens, UniProt Q9UBX0 95-180, R109Q).
The target in experiment [14] is HESX1 (Homo sapiens, UniProt Q9UBX0 95-180, P111T).
For experiment [15], the target named is T6, PAX4 (Homo sapiens, UniProt O43316 9-242, R227W).
T6 sequence: T1 sequence with K192R, R219W

The target of experiment [16] is ALX1 (Homo sapiens, UniProt Q15699 118-204).
Experiment [17] deals with HOXD13 (Homo sapiens, UniProt P35453 263-343, T313R).
The target in experiment [18] is HOXD13 (Homo sapiens, UniProt P35453 263-343).
Experiment [19] has as its target HOXD13 (Homo sapiens, UniProt P35453 263-343, T313A).
The target in experiment [20] is ALX3 (Homo sapiens, UniProt O95076 139-225, N203Q).
For experiment [21], the target named is ALX3 (Homo sapiens, UniProt O95076 139-225, N203S).
The target in experiment [22] is ALX3 (Homo sapiens, UniProt O95076 139-225).
The target of experiment [23] is VAX1 (Homo sapiens, UniProt Q5SQQ9 86-172).
In experiment [24] the target is ALX3 (Homo sapiens, UniProt O95076 139-225, L168Q).
The target in experiment [25] is ALX3 (Homo sapiens, UniProt O95076 139-225, L168V).
The target in experiment [26] is VAX1 (Homo sapiens, UniProt Q5SQQ9 86-172, T142I).
Experiment [27] has as its target VAX1 (Homo sapiens, UniProt Q5SQQ9 86-172, K157R).

Numbering of substitutions follows the chain as printed.

Chain of SHOX (Homo sapiens, UniProt O15266 103-189) (O15266 103-189): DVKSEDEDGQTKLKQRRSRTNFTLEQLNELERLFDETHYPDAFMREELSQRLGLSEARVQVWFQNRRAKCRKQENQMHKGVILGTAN
Chain of SHOX (Homo sapiens, UniProt O15266 103-189, R173C) (O15266 103-189 R173C): as the sequence (O15266 103-189) above, with R71C counted along it
Chain of HOXD13 (Homo sapiens, UniProt P35453 263-343, T313R) (P35453 263-343 T313R): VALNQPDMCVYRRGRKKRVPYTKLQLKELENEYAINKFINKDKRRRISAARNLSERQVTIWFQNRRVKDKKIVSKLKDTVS
Chain of ALX3 (Homo sapiens, UniProt O95076 139-225, N203Q) (O95076 139-225 N203Q): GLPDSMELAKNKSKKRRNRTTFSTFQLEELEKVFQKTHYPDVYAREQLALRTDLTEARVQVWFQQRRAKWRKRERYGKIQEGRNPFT
Chain of HOXD13 (Homo sapiens, UniProt P35453 263-343) (P35453 263-343): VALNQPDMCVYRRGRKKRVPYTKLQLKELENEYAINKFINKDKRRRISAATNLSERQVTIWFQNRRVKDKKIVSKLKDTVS
Chain of HOXD13 (Homo sapiens, UniProt P35453 263-343, T313A) (P35453 263-343 T313A): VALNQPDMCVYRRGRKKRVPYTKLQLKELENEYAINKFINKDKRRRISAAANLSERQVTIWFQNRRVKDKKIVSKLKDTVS
Chain of ALX3 (Homo sapiens, UniProt O95076 139-225, N203S) (O95076 139-225 N203S): as the sequence (O95076 139-225 N203Q) above, with Q65S counted along it
Chain of MSX2 (Homo sapiens, UniProt P35548 130-214, F161Y) (P35548 130-214 F161Y): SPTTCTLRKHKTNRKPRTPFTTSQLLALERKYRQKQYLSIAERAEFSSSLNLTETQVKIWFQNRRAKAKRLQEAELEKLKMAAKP
Chain of PROP1 (O75360 56-141 R99H): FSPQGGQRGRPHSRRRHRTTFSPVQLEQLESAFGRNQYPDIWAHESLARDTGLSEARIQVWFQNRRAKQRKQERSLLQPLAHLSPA
Chain of HESX1 (Homo sapiens, UniProt Q9UBX0 95-180, P111T) (Q9UBX0 95-180 P111T): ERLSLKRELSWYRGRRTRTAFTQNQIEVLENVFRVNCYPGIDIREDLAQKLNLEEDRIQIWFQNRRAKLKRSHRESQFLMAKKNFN
Chain of VAX1 (Homo sapiens, UniProt Q5SQQ9 86-172, K157R) (Q5SQQ9 86-172 K157R): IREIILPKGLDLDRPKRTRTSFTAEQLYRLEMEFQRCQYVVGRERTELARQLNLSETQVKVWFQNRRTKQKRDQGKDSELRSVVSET
Chain of HOXC10 (Q9NYD6 254-340 K271E): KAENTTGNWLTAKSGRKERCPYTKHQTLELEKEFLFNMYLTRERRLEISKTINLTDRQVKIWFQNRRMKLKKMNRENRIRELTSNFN
Chain of ALX1 (Homo sapiens, UniProt Q15699 118-204, L144R) (Q15699 118-204 L144R): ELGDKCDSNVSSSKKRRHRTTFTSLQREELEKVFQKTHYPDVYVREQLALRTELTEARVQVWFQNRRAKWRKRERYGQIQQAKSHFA
Chain of MSX2 (Homo sapiens, UniProt P35548 130-214) (P35548 130-214): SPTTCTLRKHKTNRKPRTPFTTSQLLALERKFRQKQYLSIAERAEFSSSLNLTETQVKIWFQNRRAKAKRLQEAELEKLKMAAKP
Chain of ALX1 (Homo sapiens, UniProt Q15699 118-204, L144V) (Q15699 118-204 L144V): as the sequence (Q15699 118-204 L144R) above, with R27V counted along it
Chain of ALX3 (Homo sapiens, UniProt O95076 139-225) (O95076 139-225): as the sequence (O95076 139-225 N203Q) above, with Q65N counted along it
Chain of ALX3 (Homo sapiens, UniProt O95076 139-225, L168Q) (O95076 139-225 L168Q): as the sequence (O95076 139-225 N203Q) above, with L30Q, Q65N counted along it
Chain of HOXC9 (P31274 178-260 R222W): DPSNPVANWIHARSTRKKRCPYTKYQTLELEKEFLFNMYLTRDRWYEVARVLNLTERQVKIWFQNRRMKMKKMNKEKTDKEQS
Chain of VAX1 (Homo sapiens, UniProt Q5SQQ9 86-172, T142I) (Q5SQQ9 86-172 T142I): as the sequence (Q5SQQ9 86-172 K157R) above, with T57I, R72K counted along it
Chain of HESX1 (Homo sapiens, UniProt Q9UBX0 95-180, R109Q) (Q9UBX0 95-180 R109Q): as the sequence (Q9UBX0 95-180 P111T) above, with R15Q, T17P counted along it
Chain of ALX3 (Homo sapiens, UniProt O95076 139-225, L168V) (O95076 139-225 L168V): as the sequence (O95076 139-225 N203Q) above, with L30V, Q65N counted along it
Chain of ALX1 (Homo sapiens, UniProt Q15699 118-204) (Q15699 118-204): as the sequence (Q15699 118-204 L144R) above, with R27L counted along it
Chain of MSX2 (Homo sapiens, UniProt P35548 130-214, R199I) (P35548 130-214 R199I): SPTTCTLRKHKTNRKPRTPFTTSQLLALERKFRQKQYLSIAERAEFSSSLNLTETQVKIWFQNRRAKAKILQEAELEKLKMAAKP
Chain of VAX1 (Homo sapiens, UniProt Q5SQQ9 86-172) (Q5SQQ9 86-172): as the sequence (Q5SQQ9 86-172 K157R) above, with R72K counted along it

As for ACCGGCTG, the binding signal with SHOX [1] is 7.1 upbm affinity estimate (log intensity, higher = more binding, comparable within an allelic series); with MSX2 [2], 9.47 upbm affinity estimate (log intensity, higher = more binding, comparable within an allelic series); with SHOX [3] it was 7.13 upbm affinity estimate (log intensity, higher = more binding, comparable within an allelic series); with MSX2 [4] it was 9.51 upbm affinity estimate (log intensity, higher = more binding, comparable within an allelic series); with MSX2 [5] it was 9.53 upbm affinity estimate (log intensity, higher = more binding, comparable within an allelic series).
In the case of AATTAGGG, the binding signal in the experiment with SHOX [1] was 11.7 upbm affinity estimate (log intensity, higher = more binding, comparable within an allelic series); in the experiment with PAX4 [6], 11.6 upbm affinity estimate (log intensity, higher = more binding, comparable within an allelic series); with PAX4 [7], 12.2 upbm affinity estimate (log intensity, higher = more binding, comparable within an allelic series); with ALX1 [8], 11.4 upbm affinity estimate (log intensity, higher = more binding, comparable within an allelic series); with PAX4 [9] it was 11.8 upbm affinity estimate (log intensity, higher = more binding, comparable within an allelic series); with SHOX [3] it was 9.29 upbm affinity estimate (log intensity, higher = more binding, comparable within an allelic series). In addition, the binding signal is 10.8 upbm affinity estimate (log intensity, higher = more binding, comparable within an allelic series) with ALX1 [10]; 10.3 upbm affinity estimate (log intensity, higher = more binding, comparable within an allelic series) with PAX4 [11]; 10.8 upbm affinity estimate (log intensity, higher = more binding, comparable within an allelic series) with PAX4 [12]; 8.69 upbm affinity estimate (log intensity, higher = more binding, comparable within an allelic series) with HESX1 [13]; 10.9 upbm affinity estimate (log intensity, higher = more binding, comparable within an allelic series) in the experiment with PROP1; 10.1 upbm affinity estimate (log intensity, higher = more binding, comparable within an allelic series) in the experiment with HESX1 [14]. Moreover, the binding signal in the experiment with PAX4 [15] was 10.8 upbm affinity estimate (log intensity, higher = more binding, comparable within an allelic series); with ALX1 [16], 12 upbm affinity estimate (log intensity, higher = more binding, comparable within an allelic series).
Consider AGGGAAAC, for which the binding signal in the experiment with SHOX [1] is 7.15 upbm affinity estimate (log intensity, higher = more binding, comparable within an allelic series); in the experiment with SHOX [3], 7.22 upbm affinity estimate (log intensity, higher = more binding, comparable within an allelic series).
In the case of CCGGGCGA, the binding signal with SHOX [1] is 7.31 upbm affinity estimate (log intensity, higher = more binding, comparable within an allelic series); in the experiment with SHOX [3], 7.22 upbm affinity estimate (log intensity, higher = more binding, comparable within an allelic series).
In the case of CAATCTTC, the binding signal was 7.99 upbm affinity estimate (log intensity, higher = more binding, comparable within an allelic series) with SHOX [1] and 7.51 upbm affinity estimate (log intensity, higher = more binding, comparable within an allelic series) with SHOX [3].
For the sequence GAACGCGC, the binding signal was 7.22 upbm affinity estimate (log intensity, higher = more binding, comparable within an allelic series) in the experiment with SHOX [1] and 7.23 upbm affinity estimate (log intensity, higher = more binding, comparable within an allelic series) with SHOX [3].
On to AGTTTATG, for which the binding signal with SHOX [1] was 8.25 upbm affinity estimate (log intensity, higher = more binding, comparable within an allelic series); with HOXD13 [17] it was 10.7 upbm affinity estimate (log intensity, higher = more binding, comparable within an allelic series); with HOXD13 [18] it was 11.9 upbm affinity estimate (log intensity, higher = more binding, comparable within an allelic series); in the experiment with HOXC10, 11.1 upbm affinity estimate (log intensity, higher = more binding, comparable within an allelic series); in the experiment with HOXD13 [19], 11.5 upbm affinity estimate (log intensity, higher = more binding, comparable within an allelic series).
For CCCAGCGC, the binding signal in the experiment with SHOX [1] is 7.21 upbm affinity estimate (log intensity, higher = more binding, comparable within an allelic series); with HOXD13 [17], 9.41 upbm affinity estimate (log intensity, higher = more binding, comparable within an allelic series); in the experiment with SHOX [3], 7.13 upbm affinity estimate (log intensity, higher = more binding, comparable within an allelic series); in the experiment with HOXD13 [18], 9.38 upbm affinity estimate (log intensity, higher = more binding, comparable within an allelic series); in the experiment with HOXD13 [19] it was 9.56 upbm affinity estimate (log intensity, higher = more binding, comparable within an allelic series).
On to CCCTCCTC, for which the binding signal was 7.26 upbm affinity estimate (log intensity, higher = more binding, comparable within an allelic series) with SHOX [1] and 7.13 upbm affinity estimate (log intensity, higher = more binding, comparable within an allelic series) in the experiment with SHOX [3].
As to CAACCAGC, the binding signal is 7.2 upbm affinity estimate (log intensity, higher = more binding, comparable within an allelic series) in the experiment with SHOX [1] and 7.18 upbm affinity estimate (log intensity, higher = more binding, comparable within an allelic series) with SHOX [3].
For the sequence CCGCGGCC, the binding signal in the experiment with SHOX [1] was 7.18 upbm affinity estimate (log intensity, higher = more binding, comparable within an allelic series); in the experiment with SHOX [3], 7.17 upbm affinity estimate (log intensity, higher = more binding, comparable within an allelic series).
For the sequence CGAGCGCA, the binding signal is 7.22 upbm affinity estimate (log intensity, higher = more binding, comparable within an allelic series) with SHOX [1] and 7.31 upbm affinity estimate (log intensity, higher = more binding, comparable within an allelic series) with SHOX [3].
Regarding ATATTAAA, the binding signal with SHOX [1] is 9.92 upbm affinity estimate (log intensity, higher = more binding, comparable within an allelic series); with ALX3 [20] it was 8.59 upbm affinity estimate (log intensity, higher = more binding, comparable within an allelic series); with HOXD13 [17], 10.7 upbm affinity estimate (log intensity, higher = more binding, comparable within an allelic series); with HOXC9, 11.1 upbm affinity estimate (log intensity, higher = more binding, comparable within an allelic series); with ALX3 [21], 8.68 upbm affinity estimate (log intensity, higher = more binding, comparable within an allelic series).
For GGCCCAGA, the binding signal with SHOX [1] is 7.17 upbm affinity estimate (log intensity, higher = more binding, comparable within an allelic series); with SHOX [3] it was 7.12 upbm affinity estimate (log intensity, higher = more binding, comparable within an allelic series).
Consider CTCTCCTC, for which the binding signal is 7.22 upbm affinity estimate (log intensity, higher = more binding, comparable within an allelic series) in the experiment with SHOX [1] and 7.21 upbm affinity estimate (log intensity, higher = more binding, comparable within an allelic series) with SHOX [3].
As to CGGGGCCA, the binding signal with SHOX [1] is 6.97 upbm affinity estimate (log intensity, higher = more binding, comparable within an allelic series); with SHOX [3] it was 7.1 upbm affinity estimate (log intensity, higher = more binding, comparable within an allelic series).
On to AAGGCTCC, for which the binding signal with SHOX [1] is 7.08 upbm affinity estimate (log intensity, higher = more binding, comparable within an allelic series); in the experiment with SHOX [3] it was 7.1 upbm affinity estimate (log intensity, higher = more binding, comparable within an allelic series).
Consider GGACGTCC, for which the binding signal with SHOX [1] is 7.52 upbm affinity estimate (log intensity, higher = more binding, comparable within an allelic series); in the experiment with ALX3 [20], 7.88 upbm affinity estimate (log intensity, higher = more binding, comparable within an allelic series); in the experiment with SHOX [3], 7.3 upbm affinity estimate (log intensity, higher = more binding, comparable within an allelic series); with ALX3 [22], 7.9 upbm affinity estimate (log intensity, higher = more binding, comparable within an allelic series); with VAX1 [23], 7.88 upbm affinity estimate (log intensity, higher = more binding, comparable within an allelic series); with ALX3 [24], 7.79 upbm affinity estimate (log intensity, higher = more binding, comparable within an allelic series). Moreover, the binding signal with ALX3 [25] was 7.85 upbm affinity estimate (log intensity, higher = more binding, comparable within an allelic series); with VAX1 [26], 7.46 upbm affinity estimate (log intensity, higher = more binding, comparable within an allelic series); with ALX3 [21] it was 7.79 upbm affinity estimate (log intensity, higher = more binding, comparable within an allelic series); in the experiment with VAX1 [27], 7.64 upbm affinity estimate (log intensity, higher = more binding, comparable within an allelic series).

Values taken from publication PMC11006913.
